Laboratory results taken from the supplement of paper PMC9446081.
± gives the standard deviation of the averaged measurements.

Key:
Assay in all cases: relative enzymatic activity vs untreated control (fraction); higher = less inhibition
Details in all cases: 100 µM; incubation time: 2 h at 37 C
[1] = system: DNA gyrase
Method: (§1)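 In vitro enzymatic inhibition assays (ProFoldin kits) for 12 purified essential E. coli enzymes or complexes, each treated with 218 active antibacterial compounds at 100 µM for 2 h at 37°C. Read-outs were fluorescence or absorbance (phosphate detection, dye binding), converted to activity via standard curves and expressed relative to untreated DMSO controls.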

[2] = target: DNA helicase (UniProt P0ACB1)
Chain of DNA helicase (P0ACB1 whole entry): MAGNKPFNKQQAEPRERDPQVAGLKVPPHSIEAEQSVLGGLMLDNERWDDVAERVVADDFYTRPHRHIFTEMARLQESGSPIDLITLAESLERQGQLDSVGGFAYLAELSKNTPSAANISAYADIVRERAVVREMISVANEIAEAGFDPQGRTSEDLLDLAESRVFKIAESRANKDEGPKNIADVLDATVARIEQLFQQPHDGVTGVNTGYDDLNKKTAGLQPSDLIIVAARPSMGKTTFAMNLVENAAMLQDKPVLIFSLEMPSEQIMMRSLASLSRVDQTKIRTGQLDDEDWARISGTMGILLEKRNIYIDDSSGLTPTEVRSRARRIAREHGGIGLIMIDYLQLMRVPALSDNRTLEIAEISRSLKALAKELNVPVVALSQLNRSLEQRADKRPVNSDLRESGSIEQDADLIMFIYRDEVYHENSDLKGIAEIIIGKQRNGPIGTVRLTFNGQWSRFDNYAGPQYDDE
Method: as §1

[3] = target: DNA ligase (UniProt B1XA82)
Chain of DNA ligase (B1XA82 whole entry): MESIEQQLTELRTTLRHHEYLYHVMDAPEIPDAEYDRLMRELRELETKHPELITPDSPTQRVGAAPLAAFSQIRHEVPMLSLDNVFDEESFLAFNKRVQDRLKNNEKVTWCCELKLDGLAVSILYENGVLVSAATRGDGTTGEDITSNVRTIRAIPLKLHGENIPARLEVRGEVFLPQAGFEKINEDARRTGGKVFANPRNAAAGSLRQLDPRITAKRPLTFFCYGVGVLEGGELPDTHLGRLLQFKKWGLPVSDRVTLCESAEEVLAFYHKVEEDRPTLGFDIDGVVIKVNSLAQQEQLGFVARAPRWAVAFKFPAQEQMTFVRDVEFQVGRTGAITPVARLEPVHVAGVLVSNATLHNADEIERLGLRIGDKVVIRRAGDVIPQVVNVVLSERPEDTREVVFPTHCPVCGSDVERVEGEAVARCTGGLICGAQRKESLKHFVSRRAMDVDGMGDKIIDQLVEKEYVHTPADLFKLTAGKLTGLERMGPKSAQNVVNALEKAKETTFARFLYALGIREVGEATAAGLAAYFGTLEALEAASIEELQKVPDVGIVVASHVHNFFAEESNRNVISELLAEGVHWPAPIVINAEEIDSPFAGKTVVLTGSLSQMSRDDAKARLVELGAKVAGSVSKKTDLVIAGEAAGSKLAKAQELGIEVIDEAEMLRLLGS
Method: as §1

[4] = target: DNA polymerase (UniProt P10443)
Chain of DNA polymerase (P10443 whole entry): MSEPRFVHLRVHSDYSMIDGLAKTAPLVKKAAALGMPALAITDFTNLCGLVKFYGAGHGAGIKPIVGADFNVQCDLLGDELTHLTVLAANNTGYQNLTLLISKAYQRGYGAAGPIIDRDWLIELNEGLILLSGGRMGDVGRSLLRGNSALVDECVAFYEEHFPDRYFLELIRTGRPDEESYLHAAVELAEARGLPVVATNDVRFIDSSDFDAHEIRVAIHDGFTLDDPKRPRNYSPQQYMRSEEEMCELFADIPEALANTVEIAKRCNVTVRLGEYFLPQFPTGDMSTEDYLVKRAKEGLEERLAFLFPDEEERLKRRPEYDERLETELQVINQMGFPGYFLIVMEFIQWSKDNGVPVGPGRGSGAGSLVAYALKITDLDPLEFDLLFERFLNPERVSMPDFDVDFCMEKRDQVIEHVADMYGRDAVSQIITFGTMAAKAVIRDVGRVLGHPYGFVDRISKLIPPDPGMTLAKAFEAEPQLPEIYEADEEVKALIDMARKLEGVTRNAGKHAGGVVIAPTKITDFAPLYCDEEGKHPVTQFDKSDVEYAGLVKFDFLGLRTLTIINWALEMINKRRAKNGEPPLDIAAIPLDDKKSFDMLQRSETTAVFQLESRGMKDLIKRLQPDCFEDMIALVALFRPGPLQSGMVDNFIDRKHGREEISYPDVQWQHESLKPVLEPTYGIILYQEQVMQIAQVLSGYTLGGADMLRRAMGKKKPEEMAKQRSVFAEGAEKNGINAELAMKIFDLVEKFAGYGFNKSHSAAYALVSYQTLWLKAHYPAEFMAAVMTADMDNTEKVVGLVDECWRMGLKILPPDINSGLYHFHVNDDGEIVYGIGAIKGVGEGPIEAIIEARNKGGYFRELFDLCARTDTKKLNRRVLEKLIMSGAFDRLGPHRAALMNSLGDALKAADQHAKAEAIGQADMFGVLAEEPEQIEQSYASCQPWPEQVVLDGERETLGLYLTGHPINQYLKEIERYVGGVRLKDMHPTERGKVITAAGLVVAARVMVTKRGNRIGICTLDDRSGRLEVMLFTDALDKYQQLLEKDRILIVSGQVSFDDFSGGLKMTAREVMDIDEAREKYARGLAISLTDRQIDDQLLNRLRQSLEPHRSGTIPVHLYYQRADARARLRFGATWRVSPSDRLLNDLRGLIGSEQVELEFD
Method: as §1

[5] = target: DNA primase (UniProt P0ABS7)
Chain of DNA primase (P0ABS7 whole entry): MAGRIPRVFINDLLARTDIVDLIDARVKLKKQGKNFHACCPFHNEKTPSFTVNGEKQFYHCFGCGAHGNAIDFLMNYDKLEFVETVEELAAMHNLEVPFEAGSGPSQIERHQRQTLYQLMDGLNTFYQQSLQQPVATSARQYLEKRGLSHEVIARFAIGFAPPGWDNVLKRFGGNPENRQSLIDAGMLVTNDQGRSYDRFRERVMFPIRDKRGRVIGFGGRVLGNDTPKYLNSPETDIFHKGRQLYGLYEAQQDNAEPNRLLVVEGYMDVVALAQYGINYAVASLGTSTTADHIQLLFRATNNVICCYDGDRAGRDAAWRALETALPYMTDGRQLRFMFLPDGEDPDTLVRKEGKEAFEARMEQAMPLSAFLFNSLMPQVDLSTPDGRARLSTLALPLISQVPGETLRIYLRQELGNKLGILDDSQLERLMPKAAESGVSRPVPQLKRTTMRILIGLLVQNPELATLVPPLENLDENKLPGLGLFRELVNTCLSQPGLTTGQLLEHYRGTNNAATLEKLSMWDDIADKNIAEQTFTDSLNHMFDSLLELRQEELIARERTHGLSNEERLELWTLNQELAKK
Method: as §1

[6] = target: GlmU (UniProt A7ZTU1)
Chain of GlmU (A7ZTU1 whole entry, looked up): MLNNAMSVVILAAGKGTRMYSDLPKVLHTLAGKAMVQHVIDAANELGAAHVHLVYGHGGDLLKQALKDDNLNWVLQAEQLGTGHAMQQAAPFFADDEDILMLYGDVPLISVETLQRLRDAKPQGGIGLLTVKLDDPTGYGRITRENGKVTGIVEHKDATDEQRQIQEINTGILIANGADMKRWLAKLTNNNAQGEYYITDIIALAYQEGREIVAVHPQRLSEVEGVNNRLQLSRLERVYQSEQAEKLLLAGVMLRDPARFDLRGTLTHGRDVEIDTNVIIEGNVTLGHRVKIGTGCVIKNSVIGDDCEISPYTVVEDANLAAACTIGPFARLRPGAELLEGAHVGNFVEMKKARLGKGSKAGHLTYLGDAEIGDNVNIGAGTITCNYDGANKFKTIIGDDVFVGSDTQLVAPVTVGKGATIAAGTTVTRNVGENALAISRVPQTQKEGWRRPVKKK
Method: as §1

[7] = target: Guanlyate kinase (UniProt Q0TBG1)
Chain of Guanlyate kinase (Q0TBG1 whole entry): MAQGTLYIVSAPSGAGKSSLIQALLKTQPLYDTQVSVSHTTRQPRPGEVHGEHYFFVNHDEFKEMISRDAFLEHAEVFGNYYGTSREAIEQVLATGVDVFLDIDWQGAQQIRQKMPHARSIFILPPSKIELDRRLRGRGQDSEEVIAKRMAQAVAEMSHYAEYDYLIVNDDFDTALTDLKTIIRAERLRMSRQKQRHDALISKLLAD
Method: as §1

[8] = target: MurA (UniProt Q3YX52)
Chain of MurA (Q3YX52 whole entry): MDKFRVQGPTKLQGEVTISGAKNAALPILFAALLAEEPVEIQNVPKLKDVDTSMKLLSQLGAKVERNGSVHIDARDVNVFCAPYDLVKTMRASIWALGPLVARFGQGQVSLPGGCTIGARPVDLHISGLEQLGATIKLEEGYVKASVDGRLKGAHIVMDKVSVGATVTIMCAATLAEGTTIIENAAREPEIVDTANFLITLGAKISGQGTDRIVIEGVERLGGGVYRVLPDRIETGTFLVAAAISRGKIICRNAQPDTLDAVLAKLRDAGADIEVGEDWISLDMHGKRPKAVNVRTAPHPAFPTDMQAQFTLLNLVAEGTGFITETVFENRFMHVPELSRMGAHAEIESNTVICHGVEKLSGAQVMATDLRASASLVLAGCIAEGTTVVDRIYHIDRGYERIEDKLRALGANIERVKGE
Method: as §1

[9] = target: T1, MurD (UniProt P14900)
T1 sequence (whole entry): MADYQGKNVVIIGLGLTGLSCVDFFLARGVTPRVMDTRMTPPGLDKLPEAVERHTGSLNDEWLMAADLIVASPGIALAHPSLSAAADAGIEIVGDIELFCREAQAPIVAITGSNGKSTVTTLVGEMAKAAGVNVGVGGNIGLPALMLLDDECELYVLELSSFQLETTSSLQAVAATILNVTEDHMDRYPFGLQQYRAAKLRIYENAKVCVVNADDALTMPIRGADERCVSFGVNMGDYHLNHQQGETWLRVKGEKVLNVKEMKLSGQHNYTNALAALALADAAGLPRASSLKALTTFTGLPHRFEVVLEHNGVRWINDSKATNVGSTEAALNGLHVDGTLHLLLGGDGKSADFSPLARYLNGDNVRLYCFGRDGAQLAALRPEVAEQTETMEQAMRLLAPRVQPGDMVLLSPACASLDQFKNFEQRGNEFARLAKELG
Method: as §1

[10] = target: T2, MurF (UniProt P11880)
T2 sequence (whole entry): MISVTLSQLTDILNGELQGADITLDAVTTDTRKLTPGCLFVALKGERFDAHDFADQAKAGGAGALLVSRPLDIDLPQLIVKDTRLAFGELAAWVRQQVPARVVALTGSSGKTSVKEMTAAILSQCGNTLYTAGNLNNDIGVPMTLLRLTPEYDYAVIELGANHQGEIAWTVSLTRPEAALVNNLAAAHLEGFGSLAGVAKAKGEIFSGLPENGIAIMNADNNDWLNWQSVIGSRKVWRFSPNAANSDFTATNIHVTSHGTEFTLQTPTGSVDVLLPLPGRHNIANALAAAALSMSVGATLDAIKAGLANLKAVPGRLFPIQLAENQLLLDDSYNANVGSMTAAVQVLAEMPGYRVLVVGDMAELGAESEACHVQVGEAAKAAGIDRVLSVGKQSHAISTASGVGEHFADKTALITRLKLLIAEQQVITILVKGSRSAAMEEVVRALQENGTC
Method: as §1

[11] = system: RNA polymerase
Method: as §1

| Compound | relative enzymatic activity [1] | relative enzymatic activity [2] | relative enzymatic activity [3] | relative enzymatic activity [4] | relative enzymatic activity [5] | relative enzymatic activity [6] | relative enzymatic activity [7] | relative enzymatic activity [8] | relative enzymatic activity [9] | relative enzymatic activity [10] | relative enzymatic activity [11] |
| --- | --- | --- | --- | --- | --- | --- | --- | --- | --- | --- | --- |
| CCn1cc(C(=O)O)c(=O)c2cc(F)c(N3CCN(C)CC3)cc21.CS(=O)(=O)O | 0.0308 ± 0.043 | 0.573 ± 0.14 | 1.16 ± 0.29 | 1.27 ± 0.33 | 0.843 ± 0.025 | 0.944 ± 0.037 | 0.919 ± 0.11 | 0.696 ± 0.11 | 0.589 ± 0.41 | 1.109 ± 0.0024 | 0.862 ± 0.089 |
| CN[C@@H]1[C@H](O)[C@H](NC)[C@H]2O[C@@]3(O)C(=O)C[C@@H](C)O[C@H]3O[C@@H]2[C@H]1O | 0.826 ± 0.36 | 0.508 ± 0.2 | 1.12 ± 0.086 | 1.09 ± 0.072 | 0.8044 ± 0.0019 | 1 ± 0.033 | 1.06 ± 0.05 | 0.601 ± 0.16 | 0.624 ± 0.44 | 1.16 ± 0.02 | 0.91 ± 0.14 |
| NC(=O)N/N=C/c1ccc([N+](=O)[O-])o1 | 0.691 ± 0.48 | 0.657 ± 0.29 | 0.974 ± 0.26 | 1.04 ± 0.16 | 0.761 ± 0.072 | 1.006 ± 0.004 | 0.751 ± 0.048 | 0.504 ± 0.021 | 0.507 ± 0.66 | 0.962 ± 0.21 | 0.734 ± 0.088 |
